Holding throughout (assay type): functional
Test [1] concerns Plasmodium falciparum. The experiment in a line: GSK_TCMDC: Inhibition of Plasmodium falciparum 3D7 in whole red blood cells, using parasite LDH activity as an index of growth. Test compounds present at 2uM.
For test [2], the system named is Plasmodium falciparum. The experiment in a line: GSK_TCMDC: Inhibition of Plasmodium falciparum Dd2 in whole red blood cells, using parasite LDH activity as an index of growth. Test compounds present at 2uM.
The next test concerns HepG2. Nature of the test: GSK_TCMDC: Percent inhibition of human HepG2 cell line. Test compounds present at 10uM.

The text below walks through data of ChEMBL document CHEMBL1157539, “Thousands of chemical starting points for antimalarial lead identification” (Nature, 2010).

A word on the Inhibition: it is the change of the read-out against control, counted positive when it falls. Higher therefore signals strong suppression.

Regarding `CS(=O)(=O)CCNCc1cccc(-c2ccc3c(Nc4ccc(Oc5ccccc5)cc4)ccnc3c2)c1`, the Inhibition stood at 100% in the test on Plasmodium falciparum [1], 96% in the test on Plasmodium falciparum [2] and 18% with HepG2.

Regarding `COc1cccc(CCNc2nc(NCc3ccccc3)c3cc(OC)c(OC)cc3n2)c1`, the Inhibition in the test on Plasmodium falciparum [1] is listed as 100%; in the test with Plasmodium falciparum [2] it was 99%; with HepG2, 20%.

For the molecule `Fc1ccc2[nH]c(-c3ccc(-c4ccc(CN5CCC(CCN6CCCCC6)CC5)cc4)s3)nc2c1.O=C(O)C(F)(F)F`, the Inhibition in the test on Plasmodium falciparum [1] was determined as 100%; in the test with Plasmodium falciparum [2], 100%; with HepG2 it was 96%.

For `CCCCSc1ccc2nc(-c3c[nH]c4ccc(C#N)cc34)cn2c1`, the figures for the Inhibition in the test on Plasmodium falciparum [1], in the test with Plasmodium falciparum [2] and with HepG2 were 94%, 37% and 3%, respectively.

In the case of `Cn1c(NC(=O)C2CCC(CNC(=O)c3ccc(O)c(-c4cccc([N+](=O)[O-])c4)c3)CC2)nc2ccccc21` (stereo not drawn), the Inhibition with Plasmodium falciparum [1] is 95%; in the test on Plasmodium falciparum [2] it was 97%; in the test with HepG2, 6%.

`Cl.Clc1cc(Br)ccc1-c1ccc(CNCC2CCNCC2)o1`: the Inhibition with Plasmodium falciparum [1] came out at 96%; with Plasmodium falciparum [2], 39%; in the test with HepG2 it was 100%.

For `C=C(C)Cn1cc(C2CCN(CCN3CCC(CNC(=O)c4ccc(-c5ccc(C#N)cc5)cc4)CC3)CC2)c2ccccc21`, the Inhibition in the test on Plasmodium falciparum [1] is 99%; in the test on Plasmodium falciparum [2], 94%; in the test with HepG2 it was 64%.

As to `Cl.O=C(Nc1ccc(C2=NC3CCCCC3N2)cc1)Nc1ccc(C2=NC3CCCCC3N2)cc1` (stereo not drawn), the values for the Inhibition with Plasmodium falciparum [1], with Plasmodium falciparum [2] and with HepG2 were 88%, 76% and 7%, respectively.

Turning to `CC(=O)CC(=O)N1CCN(c2ccccc2)CC1`, the Inhibition in the test with Plasmodium falciparum [1] is recorded as 85%; in the test on Plasmodium falciparum [2] it was 0%; with HepG2, 54%.

`Cc1cc(N/N=C/c2ccccc2[N+](=O)[O-])c2ccc(F)cc2n1`: the Inhibition in the test on Plasmodium falciparum [1] is 100%; in the test with Plasmodium falciparum [2], 100%; in the test on HepG2 it was 32%.

`O=C(Nc1cccc(-c2ccc(-c3nc4cc(F)ccc4[nH]3)cc2)c1)c1csnn1`: the Inhibition stood at 94% in the test with Plasmodium falciparum [1], 31% in the test on Plasmodium falciparum [2] and 22% with HepG2.
